Measurements from PubChem BioAssay (NCI).
About 83,000 compounds went through this panel and 20% of them were active in at least one assay; those are over-represented in the sample as a whole.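 How to read the values: 0–100, growth inhibition (40 = 60% inhibited); 0, no net growth; -100 to 0, cell death (-40 = 40% of starting cells died; -100 = all dead).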 A number with no mark means an inactive call. Active and inactive are the calls of the source.

test system: NCI-H460 lung; assay: NCI-60 one-dose screen, 48 h (100 = growth as untreated, 0 = no growth, -100 = all killed); conditions: 10 µM
Method: Growth inhibition of the NCI-H460 human Non-Small Cell Lung tumor cell line is measured as a screen for anti-cancer activity. Cells are grown in 96 well plates and exposed to the test compound for 48 hours. Compounds are tested at a single concentration, which is 10^-5 M for most compounds. The reported endpoint is percent growth (GI% or GIPRCNT), where numbers from 0 - 100% represent growth inhibition, and numbers from -100% - 0 represent cell death. For example, a value of 40 represents 60% growth inhibition. A value of 0 means no net growth occurred over the course of the experiment. A value of -40 indicates 40% of cells at the beginning of the experiment died by the end of the experiment. A value of -100 means all cells are dead at the end of the experiment.
NCI-60 Human Tumor Cell Lines Screen was performed using the standard one-dose NCI protocol, which is described in more detail at https://dtp.cancer.gov/discovery_development/nci-60/default.htm.
Compounds with GIPRCNT values below 10 were considered active. Activity score was based on GIPRCNT using the following formula: […]
Score is 0 for GIPRCNT values of 100 or above, 50 for GIPRCNT values of 0, and 100 for GIPRCNT values of -100.

Structure (SMILES) | growth
Cc1ccc(C(=O)/C=C/c2ccccc2)s1 | 108%
CCc1cc(Cl)c(OC)c(C(=O)NCC2CCCN2CC)c1O (stereo not given) | 104%
CCN(CC)CC(=O)N(CC)c1ccc(C)c(Cl)c1 | 104%
CSc1ccc(-c2cc(-c3ccc(NC(=O)CCCN4CCCC4)cc3)nc(-c3ccc(NC(=O)CCCN4CCCC4)cc3)c2)cc1 | 32.1%
Cc1[nH]c2ccccc2c1/C=N/Nc1ncnc2sc3c(c12)CCN(CC(=O)OC(C)(C)C)C3 | 98.3%
O=C1C=C(Nc2cccc(Br)c2)c2ccccc2C1=O | 12.7%
COc1cc2cc(Oc3ccc(NC(=O)Nc4ccc(Cl)c(Cl)c4)cc3)c(C)nc2cc1OC | 3.68% (active)
Cc1ccc(NC(=S)NNC(=S)Nc2ccc(C)cc2)cc1 | 89.4%
c1cncc(-c2csc(-c3c[nH]c4ccccc34)n2)c1 | 97%
O=C(/C=C/C=C/c1c(C2CC2)nc2ccccc2c1-c1ccc(F)cc1)c1cccs1 | -7.38% (active)
COc1ccc(-c2n[nH]nc2-c2cc(OC)c3c(c2OC)OCO3)cc1 | 11.4%
O=C(N/N=C/c1cc([N+](=O)[O-])ccc1O)c1cccc2ccccc12 | 20.7%
CCCCN(CCCC)C(=O)[C@H](CC)[C@@H]1CC[C@@H](C)[C@@H]([C@H](C)[C@@H](O)[C@@H](C)C(=O)[C@H](CC)C2O[C@]3(C=C[C@@H](O)[C@]4(CC[C@@](C)([C@H]5CC[C@](O)(CC)[C@H](C)O5)O4)O3)[C@H](C)C[C@@H]2C)O1 (stereo not given in full) | -4.44% (active)
COc1cc(/C=C/c2cc(/C=C/c3ccc(O)c(OC)c3)n(C(=O)Nc3ccc(C)cc3)n2)ccc1O | 10.1%
O=C1CSC(=S)N1/N=C/c1ccc(Cl)s1 | 107%
CS(=O)(=O)c1nccc(-c2c(-c3cccc(OCCc4ccccc4)c3)nc3sccn23)n1 | 106%
CC1=CC2C(C(O)CC3(C)C2CC(C)C32OCOC23COCO3)C2(C)C/C(=C/O)C(=O)C=C12 (stereo not given) | 7.96% (active)
COc1ccc(-c2nn(-c3cccc(Cl)c3)cc2-c2cc(-c3ccccc3)[nH]c(=O)c2C#N)cc1 | 31.6%
CC[C@@H](C(=O)[C@H](C)[C@H](O)[C@@H](C)[C@H]1O[C@H]([C@@H](CC)C(=O)N(CC)CC)CC[C@H]1C)C1O[C@]2(C=C[C@@H](O)[C@]3(CC[C@@](C)([C@H]4CC[C@](O)(CC)[C@H](C)O4)O3)O2)[C@H](C)C[C@@H]1C (stereo not given in full) | 12.5%
Nc1ccccc1NC(=O)c1ccc(CCCC(=O)Nc2ccc(C3CC3N)cc2)cc1 (stereo not given) | 40.4%

Structure (SMILES) | growth
CC(=O)COc1ccc(Cl)cc1Cl | 110%
COc1cc(NC(=O)C2=C(N3CCOCC3)/C(=C/c3ccc(Cl)cc3)CC2)cc(OC)c1OC | 99.6%
CS(=O)(=O)c1nccc(-c2c(-c3ccc(OCCc4ccccc4)cc3)nc3sccn23)n1 | 101%
COc1cc(-c2nn(-c3cccc(NC(=O)CN4CCOCC4)c3)cc2-c2cccnc2)ccc1Cl | 84%
CCCc1nc(C(C)(C)O)c(C(=O)O)n1Cc1ccc(-c2ccccc2-c2nn[nH]n2)cc1 | 105%
CCC(CC)n1c(C)cc(=O)n1C(CC)CC | 103%
CCCCN(CCCC)C(=O)[C@H](CC)[C@@H]1CC[C@@H](C)[C@@H]([C@H](C)[C@@H](O)[C@@H](C)C(=O)[C@H](CC)C2O[C@]3(C=CC(=O)[C@]4(CC[C@@](C)([C@H]5CC[C@](O)(CC)[C@H](C)O5)O4)O3)[C@H](C)C[C@@H]2C)O1 (stereo not given in full) | 19.7%
O=C(COc1cccc(/C=C2\CSc3ccccc3C2=O)c1)c1ccc(Cl)cc1 | 68.5%
COc1cc(-c2nn(-c3cccc(NC(=O)NCCNC(=O)c4ccccc4)c3)cc2-c2ccncc2)ccc1Cl | 13.5%
N#Cc1cnn(C(=O)c2nn(-c3ccc(Cl)cc3)cc2O)c1N | 3.09% (active)
Cc1ccc(C(SCC(N)C(=O)O)(c2ccc(C)cc2)c2ccc(C)cc2)cc1 (stereo not given) | 3.09% (active)
OC(CNc1ccnc2cc(Cl)ccc12)CNC1CCCCC1 (stereo not given) | 109%
COc1ccc2nc(Cl)c(Cn3nnc(Cc4ccccc4)n3)cc2c1 | 40%
Nc1nc(Cl)nc2c1ncn2C1O[C@H](CO)[C@@H](O)[C@@H]1F (stereo not given in full) | 3.27% (active)
CN1CCN(CCC(=O)Nc2cccc(-n3cc(-c4ccncc4)c(-c4ccc(Cl)c(O)c4)n3)c2)CC1 | 13.4%
C#CCOc1c(OC)cc(C(=O)/C(C)=C/c2cccc(N=[N+]=[N-])c2)cc1OC | 16.7%
O=C(CCCCC(=O)Oc1c(Cl)cc(Cl)cc1[N+](=O)[O-])Oc1c(Cl)cc(Cl)cc1[N+](=O)[O-] | 106%
CCCCCOC(=O)Nc1nc(=O)n(C2O[C@H](C)[C@@H](O)[C@H]2O)cc1F (stereo not given in full) | 102%
Cc1ccc(-n2nnnc2N)c(C)c1 | 103%
Fc1ccc2[nH]cc(-c3nc(-c4ccsc4)cs3)c2c1 | 121%
